Measured values reported in the antibiotic and cytotoxicity screens of Wong et al. (2023).
About 1,500 (3.8%) of roughly 39,000 compounds were called active. The entries come from a sample that favours actives as a whole.

The compounds below were run on HSkMC (human skeletal muscle cells) (assay: cytotoxicity call (relative viability < 0.9)). Details: 10 µM.

Which cytotoxicity call does the source give for O=C1CSC(=S)N1 here?
The cytotoxicity call was “inactive”.

For Cc1noc(C)c1NC(=O)Nc1cccc2c1O[C@H](CN(C)Cc1ccc(C(F)(F)F)cc1)[C@H](C)CN([C@@H](C)CO)C2=O, which cytotoxicity call is on record?
Its cytotoxicity call is “inactive”.

C[C@H](CO)N1C[C@H](C)[C@H](CN(C)CC2CCCCC2)Oc2ccc(NC(=O)Nc3cccc4ccccc34)cc2CC1=O was tested. Which cytotoxicity call did it give?
The cytotoxicity call was “inactive”.

With C[C@@H]1CCCCO[C@@H](CN(C)Cc2ccc(C(=O)O)cc2)[C@@H](C)CN([C@@H](C)CO)C(=O)c2cc(NC(=O)Nc3ccc(C(F)(F)F)cc3)ccc2O1 as the compound, how does the cytotoxicity call read?
Its cytotoxicity call is “inactive”.

How did the cytotoxicity call turn out when COc1cccc(C#Cc2ccc([C@H]3[C@H]4CN(S(=O)(=O)c5ccccc5C)CC(=O)N4[C@H]3CO)cc2)c1 was run?
The cytotoxicity call was “inactive”.

With CN(C)CC(=O)OCC(O)C(O)C(O)C(O)C(=O)[O-].[Na+] (stereo unspecified) as the compound, how does the cytotoxicity call read?
Its cytotoxicity call is “inactive”.

For Cc1ccc(-c2ccc3c(c2)O[C@@H](CN(C)C(=O)Nc2ccc(C(F)(F)F)cc2)[C@@H](C)CN([C@@H](C)CO)S3(=O)=O)cc1, which cytotoxicity call is on record?
The cytotoxicity call was “inactive”.

For Cc1ccc(S(=O)(=O)Nc2ccc3c(c2)CC(=O)N([C@@H](C)CO)C[C@@H](C)[C@H](CN(C)Cc2ccc(Cl)c(Cl)c2)O3)cc1, which cytotoxicity call is on record?
The cytotoxicity call was “inactive”.

How did the cytotoxicity call turn out when CCCC(=O)Nc1ccc2c(c1)C(=O)N(C)C[C@@H](OC)[C@@H](C)CN(Cc1ccc(-c3ccccn3)cc1)[C@@H](C)CO2 was run?
Its cytotoxicity call is “inactive”.

Which cytotoxicity call does the source give for Cc1noc(C)c1S(=O)(=O)Nc1ccc2c(c1)C(=O)N([C@H](C)CO)C[C@@H](C)[C@@H](CN(C)C)OCCCC[C@H](C)O2 here?
Its cytotoxicity call is “inactive”.

How did the cytotoxicity call turn out when C[C@H]1CN([C@@H](C)CO)C(=O)Cc2cc(NS(C)(=O)=O)ccc2O[C@@H]1CN(C)Cc1ccc(C(F)(F)F)cc1 was run?
Its cytotoxicity call is “inactive”.

COc1cccc2c1C(=O)c1c(O)c3c(c(O)c1C2=O)C[C@@](O)(C(C)=O)C[C@@H]3O[C@H]1C[C@H](N)[C@H](O)[C@H](C)O1 was tested. Which cytotoxicity call did it give?
The cytotoxicity call was “active”.

Which cytotoxicity call does the source give for C[C@@H]1CN([C@@H](C)CO)C(=O)c2cc(C#Cc3ccccc3F)cnc2O[C@H]1CN(C)C(=O)C1CCOCC1 here?
The cytotoxicity call was “inactive”.

For CCO[C@H]1OC(C(=O)N2CCN(Cc3ccccc3)CC2)=C[C@@H](C)[C@@H]1CCCOC(=O)NCCCCCC(=O)NO, which cytotoxicity call is on record?
Its cytotoxicity call is “inactive”.

For C[C@@H]1CN([C@@H](C)CO)C(=O)c2cc(NS(=O)(=O)c3ccc(Cl)cc3)ccc2O[C@H]1CN(C)Cc1ccc(C(F)(F)F)cc1, which cytotoxicity call is on record?
Its cytotoxicity call is “inactive”.

With Nc1ccc(-n2cc(CCC(=O)NO)nn2)cc1 as the compound, how does the cytotoxicity call read?
The cytotoxicity call was “inactive”.

Cc1ccccc1[C@@H](c1ncccc1C)N(C)C(=O)C1CCN(CCOc2ccc(Cl)cc2Cl)CC1 was tested. Which cytotoxicity call did it give?
The cytotoxicity call was “active”.

With CC(C)(C)[S@](=O)N1Cc2cc(C(=O)N[C@H]3CCN(Cc4ccccc4)C3)nc(-c3cccc(-c4cccnc4)c3)c2[C@@H]1CCO as the compound, how does the cytotoxicity call read?
Its cytotoxicity call is “inactive”.

With CCOc1cc2ncc(C#N)c(Nc3ccc(OCc4ccccn4)c(Cl)c3)c2cc1NC(=O)/C=C/CN(C)C as the compound, how does the cytotoxicity call read?
Its cytotoxicity call is “active”.

With C[C@@H]1CCCCO[C@@H](CN(C)Cc2ccc(C(F)(F)F)cc2)[C@@H](C)CN([C@@H](C)CO)C(=O)c2cc(NS(=O)(=O)c3ccc(Cl)cc3)ccc2O1 as the compound, how does the cytotoxicity call read?
Its cytotoxicity call is “inactive”.

For C[C@@H]1CN([C@H](C)CO)C(=O)c2cc(NC(=O)NC3CCCCC3)ccc2O[C@H]1CN(C)Cc1ccc(Oc2ccccc2)cc1, which cytotoxicity call is on record?
Its cytotoxicity call is “inactive”.

C[C@@H]1CN([C@H](C)CO)C(=O)Cc2cc(NC(=O)Nc3ccccc3)ccc2O[C@H]1CN(C)Cc1ccc(C(F)(F)F)cc1 was tested. Which cytotoxicity call did it give?
Its cytotoxicity call is “active”.

CO[C@@H]1CN(C)C(=O)c2ccc(NC(=O)Nc3cccc(F)c3)cc2OC[C@@H](C)N(C(=O)Nc2c(C)noc2C)C[C@@H]1C was tested. Which cytotoxicity call did it give?
The cytotoxicity call was “inactive”.

C[C@@H]1CCCCO[C@H](CN(C)C(=O)Nc2ccc3c(c2)OCO3)[C@H](C)CN([C@@H](C)CO)C(=O)c2cc(NC(=O)Nc3ccc(F)cc3)ccc2O1 was tested. Which cytotoxicity call did it give?
Its cytotoxicity call is “inactive”.

With CC(C)(C)c1ccc(C(=O)Nc2cccc(C(F)(F)F)c2)cc1 as the compound, how does the cytotoxicity call read?
Its cytotoxicity call is “inactive”.

Which cytotoxicity call does the source give for C[C@@H]1CCCCO[C@H](CN(C)Cc2ccccc2)[C@H](C)CN([C@H](C)CO)C(=O)c2cc(NC(=O)CCC(F)(F)F)ccc2O1 here?
The cytotoxicity call was “inactive”.

With C[C@H]1CN([C@@H](C)CO)C(=O)Cc2cc(NS(=O)(=O)c3ccc(F)cc3)ccc2O[C@H]1CN(C)S(=O)(=O)c1cn(C)cn1 as the compound, how does the cytotoxicity call read?
The cytotoxicity call was “inactive”.

COc1ccc(S(=O)(=O)Nc2cccc3c2O[C@H](CN(C)S(C)(=O)=O)[C@H](C)CN([C@@H](C)CO)C3=O)cc1 was tested. Which cytotoxicity call did it give?
Its cytotoxicity call is “inactive”.

For N/C(=N/O)c1cnc2n(c1=O)CCS2, which cytotoxicity call is on record?
Its cytotoxicity call is “inactive”.

For C[C@H](O)C#Cc1cnc2c(c1)C(=O)N([C@H](C)CO)C[C@@H](C)[C@@H](CN(C)C(=O)CN1CCOCC1)O2, which cytotoxicity call is on record?
Its cytotoxicity call is “inactive”.

How did the cytotoxicity call turn out when C[C@@H]1CN([C@@H](C)CO)C(=O)c2cc(NC(=O)Nc3ccccc3)ccc2O[C@@H](C)CCCCO[C@H]1CN(C)S(=O)(=O)c1ccccc1F was run?
Its cytotoxicity call is “inactive”.

With Cc1cc(OCc2nnc(SC3CCCC3)n2-c2cccnc2)ccc1-c1ccc(S(C)(=O)=O)cc1 as the compound, how does the cytotoxicity call read?
The cytotoxicity call was “active”.

COc1ccc(CN(C)C[C@@H]2OCCCC[C@@H](C)Oc3ccc(NC(=O)c4ccccc4)cc3C(=O)N([C@@H](C)CO)C[C@@H]2C)cc1 was tested. Which cytotoxicity call did it give?
The cytotoxicity call was “inactive”.

C[C@@H]1CN([C@@H](C)CO)C(=O)Cc2cc(NS(=O)(=O)c3ccc(F)cc3)ccc2O[C@@H]1CN(C)Cc1ccc(Cl)c(Cl)c1 was tested. Which cytotoxicity call did it give?
The cytotoxicity call was “active”.

Which cytotoxicity call does the source give for Cc1cc(C(=O)Nc2ccc3c(c2)C(=O)N(C)[C@@H]2CC[C@H](CC(=O)NCC(F)(F)F)O[C@@H]2CO3)no1 here?
Its cytotoxicity call is “inactive”.

Which cytotoxicity call does the source give for C[C@H]1CN([C@@H](C)CO)C(=O)Cc2cc(NS(=O)(=O)c3ccccc3)ccc2O[C@H]1CN(C)Cc1ccc(Oc2ccccc2)cc1 here?
The cytotoxicity call was “inactive”.

For C[C@H](CO)N1C[C@H](C)[C@H](CN(C)CC2CCOCC2)Oc2cc(C#Cc3ccccc3F)ccc2S1(=O)=O, which cytotoxicity call is on record?
Its cytotoxicity call is “inactive”.

With Cc1ccc(S(=O)(=O)Nc2ccc3c(c2)CC(=O)N([C@H](C)CO)C[C@H](C)[C@@H](CN(C)Cc2ccncc2)O3)cc1 as the compound, how does the cytotoxicity call read?
Its cytotoxicity call is “inactive”.

Which cytotoxicity call does the source give for C[C@@H]1CN([C@H](C)CO)C(=O)Cc2cc(NC(=O)C3CCCCC3)ccc2O[C@@H]1CN(C)Cc1ccc(-c2ccccc2)cc1 here?
Its cytotoxicity call is “active”.

How did the cytotoxicity call turn out when Cc1noc(C)c1NC(=O)N(C)C[C@H]1Oc2ccc(NS(=O)(=O)c3cccs3)cc2CC(=O)N([C@@H](C)CO)C[C@H]1C was run?
Its cytotoxicity call is “inactive”.

How did the cytotoxicity call turn out when C[C@@H]1CN([C@H](C)CO)C(=O)c2cc(NC(=O)Nc3cccc4ccccc34)ccc2O[C@@H]1CN(C)C(=O)NC1CCCCC1 was run?
Its cytotoxicity call is “inactive”.
